SMILES strings stand for the structures. About 1,300 (0.36%) of roughly 360,000 compounds were called active. Many of the other results were omitted from the sample, so actives are more common in it than they were. Unmarked numbers belong to inactive results. Cut-off read from the data, not from the text of the source: active = inhibition above about 34% (passing the limit was not always enough); inactive = the rest.

The target in this test is C-X-C chemokine receptor type 6 (Homo sapiens) (UniProt O00574). The experiment in a line: CXCR6 receptor inhibitors, primary screen, cell-based, beta-arrestin, luminescence, CHO-K1 PathHunter, 1536-well (AID 602244).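 Note: antagonist mode with CXCL16 agonist at 10 nM final; 0% = 10 nM CXCL16 with DMSO and 100% = unstimulated wells without agonist.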 Conditions: at 20 µM, hits give high values.
C-X-C chemokine receptor type 6 (Homo sapiens), sequence (O00574 whole entry, looked up): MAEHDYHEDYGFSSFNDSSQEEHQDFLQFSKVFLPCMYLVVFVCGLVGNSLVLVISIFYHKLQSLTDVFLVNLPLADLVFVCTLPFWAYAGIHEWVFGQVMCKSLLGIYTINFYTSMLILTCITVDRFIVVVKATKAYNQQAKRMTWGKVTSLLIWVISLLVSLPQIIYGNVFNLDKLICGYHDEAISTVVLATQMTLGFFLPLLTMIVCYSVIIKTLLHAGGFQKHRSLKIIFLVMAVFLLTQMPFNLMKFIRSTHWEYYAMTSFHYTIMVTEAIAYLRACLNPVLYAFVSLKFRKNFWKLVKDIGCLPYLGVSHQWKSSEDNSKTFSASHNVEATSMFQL
With `CCCNC(=O)c1cc(C2CCCN(C(=O)c3ccc4c(c3)CCO4)C2)on1` (stereo not drawn), the inhibition (as a rule, the change of the read-out against control, counted positive when it falls) is -0.8%.

Take `Cc1cccc(NC(=O)Cn2cc(C(=O)c3ccco3)c3ccccc32)c1`: the inhibition is 4.5%.

For the compound `COc1cc(NC(=O)Nc2ccc(C)cc2)cc([N+](=O)[O-])c1`, the inhibition was 2.8%.

As for `O=C1CC(c2cccc(F)c2)C2=C(CCCC2=O)N1` (stereo not drawn), the inhibition is -9.4%.

As to `Cc1ccc(C23CC4CC(CC(C(=O)NCC(=O)O)(C4)C2)C3)cc1`, the inhibition was 1.5%.

`COC(=O)c1ccccc1N=NNc1ccc([N+](=O)[O-])cc1`: the inhibition is -5.2%.

For the compound `CC(C)N1C(=O)C2C(C(=O)NC3CCCCC3)C3C=CC2(O3)C1C(=O)NC1CCCC1` (stereo not drawn), the inhibition was -4.9%.

On to `CN(CCCC(=O)Nc1nccs1)S(=O)(=O)c1ccc(Cl)cc1`, for which the inhibition was 0.8%.

In the case of `Cc1ccc(NC(=O)CCC(=O)N/N=C/c2ccco2)c(C)c1`, the inhibition is -4%.

As to `O=C(NCCc1ccccc1)c1ccc(NC2=NC3CS(=O)(=O)CC3S2)cc1` (stereo not drawn), the inhibition was 0%.

As for `Cc1cccc(NC(=O)c2nc(S(=O)(=O)Cc3ccccc3)ncc2Cl)c1`, the inhibition is 64.6% (active).

With `O=S(=O)(NCc1ccccc1Br)c1ccccc1Br`, the inhibition is 4.3%.

`CC1CCN(CCCNC(=O)CN2C(=O)CSc3ccc(S(=O)(=O)N4CCCCC4)cc32)CC1`: the inhibition is 2%.

As to `COC(=O)c1ccc(S(=O)(=O)N2CCC(c3nc4ccccc4o3)CC2)cc1`, the inhibition is 1.2%.

`CCCC(=O)Nc1ncnc2c1ncn2[C@@H]1O[C@@H]2OP(=O)(O)OC[C@H]2[C@H]1OC(=O)CCC`: the inhibition was -1%.

`Cc1cccc(CS(=O)(=O)c2ncc(Cl)c(C(=O)Nc3ccc(F)cc3)n2)c1`: the inhibition was 57% (active).

As to `O=C(c1ccncc1)N1CCN(S(=O)(=O)c2cc(C(F)(F)F)cc(C(F)(F)F)c2)CC1`, the inhibition was -2.1%.

Consider `CC(C)(C)C1CCC(=NNC(=O)c2ccc(Br)o2)CC1` (stereo not drawn), for which the inhibition was -5%.

In the case of `CN(CCc1ccccc1)C(=O)c1cccc(NC(=O)Cc2ccc([N+](=O)[O-])cc2)c1`, the inhibition is -6.9%.

With `Cc1cccc(N2C(=O)CC(SC(N)=Nc3ccccc3)C2=O)c1` (stereo not drawn), the inhibition is 2.2%.

Regarding `CC(C)c1c(O)nc(SCCOc2ccc(Cl)cc2)[nH]c1=O`, the inhibition was 7.1%.

As for `CC1CN(CC(=O)NC(C)c2ccccc2)CC(C)O1` (stereo not drawn), the inhibition was 4.8%.

As to `Cc1oc2cc([N+](=O)[O-])c(O)c([N+](=O)[O-])c2c1C(=O)c1ccc(Br)cc1`, the inhibition is 25.7%.

For the compound `Cc1cccc(-n2c(O)c(C=Nc3ccccc3N)c(=O)[nH]c2=O)c1`, the inhibition was 108% (active).

In the case of `COc1cccc(NCCC(=O)c2cccc([N+](=O)[O-])c2)c1`, the inhibition is 2.4%.

Turning to `CC(C)OC(=O)CN1C(=O)C(=O)c2ccccc21`, the inhibition was 68% (active).

On to `Cc1cc(/C=C2/SC(=O)N(CC(=O)OC(C)C)C2=O)c(C)n1C`, for which the inhibition was 1.9%.

`S=C(NCCC1=CCCCC1)Nc1ccccc1`: the inhibition is -7%.

For `CCN(CC)CCCNC(=O)CCn1nc(-c2ccc(Cl)cc2)ccc1=O`, the inhibition was 2.5%.

For the compound `Cc1cc(C(=O)NCCCc2ccccc2)no1`, the inhibition was 48.5% (active).

Regarding `Nc1nc(Nc2ccccc2F)nc(NC2CCCCC2)c1[N+](=O)[O-]`, the inhibition was -0.8%.

With `O=C(COC(=O)c1cccc(Br)c1)Nc1cccc2c1C(=O)c1ccccc1C2=O`, the inhibition is -9.2%.

On to `COc1ccc(CCNC(=O)CSc2nc(-c3ccc(OC)c(OC)c3)ccc2C#N)cc1`, for which the inhibition was 7.6%.

As to `Cc1ccc(S(=O)(=O)N2CCOCC2)cc1NC(=O)c1ccncc1`, the inhibition was -5.9%.

As for `Cc1ccc(-n2[nH]c(C)c(/C=N/N3C(=O)c4cccc5cccc(c45)C3=O)c2=O)cc1`, the inhibition is 48.5% (active).

Regarding `CC(NC(=S)NNS(=O)(=O)c1ccc(C(C)(C)C)cc1)c1ccccc1` (stereo not drawn), the inhibition was -0.6%.

Turning to `O=C(Nc1ccccc1C(=O)N1CCCCCC1)c1ccccc1Cl`, the inhibition is 10.2%.

In the case of `O=C(CCS(=O)(=O)c1ccccc1)Nc1nc2c(s1)CCCC2`, the inhibition is -0.7%.

In the case of `Cc1ccc(CCCOC(=O)C[N+]2(C)CCCCC2)cc1`, the inhibition was -4.5%.

On to `CCc1noc(C)c1C(=O)N1CCCSC1=Nc1ccccc1OC`, for which the inhibition was -1.3%.

Take `CCn1cc(C(=O)N2CC=C(c3ccccc3)CC2)c(=O)c2ccc(C)nc21`: the inhibition was -18.1%.

For the compound `O=C(Nc1ccccc1Cl)/C(Cl)=C(\Cl)S(=O)c1ccccc1` (stereo not drawn), the inhibition is 93.1% (active).

For the compound `O=C(c1ccc(Cl)c(S(=O)(=O)N2CCCCCC2)c1)N1CCN(c2ccc(O)cc2)CC1`, the inhibition was -20.6%.

Regarding `O=[N+]([O-])c1ccc(N=NNc2ccc([N+](=O)[O-])cc2)cc1`, the inhibition is 39.7% (active).

Take `C=CCC1(C#N)C(=S)NC(C)=C(C(=O)OCC)C1c1ccccc1` (stereo not drawn): the inhibition was -3.2%.

Consider `NC(=O)C1=C[C@@H](c2ccc3c(c2)OCO3)C[C@@H](OCCCCO)O1`, for which the inhibition is 1.5%.

Turning to `O=C(NCCc1ccccc1)C1CCC(Cn2c(=O)c3ccccc3n(Cc3cccnc3)c2=O)CC1` (stereo not drawn), the inhibition was -5.3%.

`O=C(Nc1ccccc1)c1nnsc1S(=O)(=O)c1ccc(Cl)cc1`: the inhibition is 96.4% (active).

With `COC(=O)CN1C(=O)[C@H]2[C@@H](/C=C/c3ccccc3)N3C(=O)CN(Cc4ccccc4)C(=O)[C@@]3(Cc3ccccc3)[C@H]2C1=O`, the inhibition is -9.8%.

For the compound `Cc1ccc(N=Cc2c(O)n(-c3nccs3)c(=O)c3ccccc23)c(C)c1`, the inhibition is 4.8%.

For `COc1ccc(C2/C=C\CN(S(=O)(=O)c3cccs3)CC(=O)N2Cc2ccc(F)cc2)cc1` (stereo not drawn), the inhibition is 10.5%.

Regarding `Cc1noc(C)c1CSCC(=O)N(CCC(C)C)c1c(N)n(Cc2ccccc2)c(=O)[nH]c1=O`, the inhibition was 2.5%.

Turning to `Cc1ccc([C@H]2N[C@]3(CCCN(Cc4ccccc4)C3=O)[C@H]3C(=O)N(Cc4ccccc4)C(=O)[C@@H]23)cc1`, the inhibition was 3.3%.

`Cc1cccc(NC(=O)C2CCN(S(=O)(=O)c3cccc4cccnc34)CC2)c1`: the inhibition is 9.3%.

Take `CC(C)(C)S(=O)(=O)c1ccccc1-c1noc(-c2ccccc2)c1C(N)=O`: the inhibition was -0.6%.

Take `O=C(O)c1ccc(NN=CC2=C(N3CCOCC3)/C(=C/c3ccccc3)CC2)cc1`: the inhibition was -2.9%.

Take `O=C(NCc1ccccc1)C1=C[C@@H](C2CCCCC2)C[C@@H](OCc2ccc(CO)cc2)O1`: the inhibition was 6.4%.

Regarding `CCCCOc1ccc(C(=O)NCC(=O)OCC(=O)c2c(N)n(C)c(=O)n(C)c2=O)cc1`, the inhibition was 2.3%.

Regarding `S=c1[nH]ccn1-c1ccc(Cl)cc1`, the inhibition is -3.9%.

In the case of `Cc1ccc(-c2nn(-c3ccc(F)cc3)cc2C(=O)NCC(c2cccs2)N2CCOCC2)cc1` (stereo not drawn), the inhibition was 15.5%.

Regarding `CC(=O)Nc1nc(C)c(Cc2ccccc2)c(=O)[nH]1`, the inhibition was 4.4%.

As for `COc1ccc(-c2csc(Cc3nc(O)cs3)n2)cc1`, the inhibition was 66.9% (active).

Turning to `Cc1nn(C(C)CC(=O)O)c(C)c1C` (stereo not drawn), the inhibition was 3.3%.
